PubChem BioAssay (EPA / NIEHS)
Records with an inconclusive call do not appear. Calls of active or inactive are those of the source. Rule for the calls: active = hit-call score of the fitted dose curve at least 0.9, where 1 is the maximum; inconclusive = response in the unintended direction; inactive = score below 0.9.

Experiments:
[1] = ACEA_AR_agonist_AUC_viability: ACEA Biosciences xCELLigence Real-Time Cell Analysis on Androgen Receptor Agonism for Viability (AID 2283775);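 for AC50: viability read 80 hours after compound addition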
How it was run: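 Read-out is area under the impedance curve at 80 h post-dose in 22Rv1 cells, with DMSO as baseline and signal loss taken as reduced viability. Compounds ran in duplicate from 100 uM final.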

[2] = ACEA_AR_antagonist_AUC_viability: ACEA Biosciences xCELLigence Real-Time Cell Analysis on Androgen Receptor Antagonism for Viability (AID 2283776);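 note: 22Rv1 human prostate cancer cells growing on impedance electrode plates; area under impedance growth curve at 80 h after dosing as viability; hits lower the growth signal relative to DMSO meaning cytotoxicity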
How it was run: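 Real-time electrical impedance tracks 22Rv1 proliferation after continuous compound exposure (top 100 uM final, 1:4 steps, 8 concentrations). The 80 h area-under-curve serves as the cytotoxicity readout relative to DMSO.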

[3] = tested on: zebrafish Estrogen Receptor (ESR2B), gene 317733; assay: ATG_zfER2b_XSP1: Attagene TRANS-FACTORIAL Multi-Species (XSP1) HepG2 Assay for zebrafish Estrogen Receptor (ESR2B) (AID 2283773)
How it was run: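 HepG2 cells transiently transfected with multiple GAL4-UAS reporter units expressing chimeric zebrafish ER2b-Gal4; 24 h chemical exposure with 3 nM 6-alpha-fluorotestosterone present. Reporter mRNA measured by RT-PCR and capillary electrophoresis; gain of signal fitted versus DMSO.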

[4] = tested on: frog Estrogen Receptor (ESR1), gene 398734; assay: ATG_frER1_XSP1: Attagene TRANS-FACTORIAL Multi-Species (XSP1) HepG2 Assay for frog Estrogen Receptor (ESR1) (AID 2283777)
How it was run: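 Read-out: fluorescent reporter mRNA via RT-PCR, HpaI digestion and capillary electrophoresis, after 24 h chemical exposure of transiently transfected human HepG2 cells expressing exogenous NR-Gal4 chimeras. DMSO served as baseline for positive-direction fitting.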

[5] = tested on: zebrafish Estrogen Receptor (ESR2A), gene 317734; assay: ATG_zfER2a_XSP1: Attagene TRANS-FACTORIAL Multi-Species (XSP1) HepG2 Assay for zebrafish Estrogen Receptor (ESR2A) (AID 2283778)
How it was run: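 HepG2 cells transiently transfected with multiplexed GAL4-UAS reporter units and chimeric NR-GAL4 receptors; 24 h compound exposure with 3 nM 6-alpha-fluorotestosterone present. Reporter mRNA quantified by RT-PCR and capillary electrophoresis, gain-of-signal fitted relative to DMSO.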

[6] = biological target: chicken Estrogen Receptor (ESR1), ESR1 (gene 396099) (UniProt P06212); assay: ATG_chERa_XSP1: Attagene TRANS-FACTORIAL Multi-Species (XSP1) HepG2 Assay for chicken Estrogen Receptor (ESR1) (AID 2283779)
Chain of chicken Estrogen Receptor (ESR1), ESR1 (gene 396099) (P06212 whole entry, looked up, the tested form may be a part): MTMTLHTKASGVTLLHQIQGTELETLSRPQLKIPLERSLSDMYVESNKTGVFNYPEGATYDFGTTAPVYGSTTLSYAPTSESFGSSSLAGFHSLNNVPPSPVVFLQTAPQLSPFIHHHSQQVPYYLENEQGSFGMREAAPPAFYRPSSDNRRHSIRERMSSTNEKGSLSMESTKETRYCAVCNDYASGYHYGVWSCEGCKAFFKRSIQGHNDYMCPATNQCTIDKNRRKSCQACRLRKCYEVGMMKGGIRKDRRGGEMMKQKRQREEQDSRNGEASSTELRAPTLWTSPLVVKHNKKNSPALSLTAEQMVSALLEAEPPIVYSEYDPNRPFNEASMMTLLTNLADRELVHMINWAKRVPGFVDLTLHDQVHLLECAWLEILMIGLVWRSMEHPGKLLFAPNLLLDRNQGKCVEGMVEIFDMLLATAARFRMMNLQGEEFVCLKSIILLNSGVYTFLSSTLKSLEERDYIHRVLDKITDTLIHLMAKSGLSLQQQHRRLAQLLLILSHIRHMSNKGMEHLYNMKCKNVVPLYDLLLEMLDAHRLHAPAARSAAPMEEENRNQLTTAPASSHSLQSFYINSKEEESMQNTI
How it was run: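 HepG2 cells transiently transfected with multiplexed GAL4-UAS reporter units expressing chimeric NR-Gal4 proteins; 3 nM 6-alpha-fluorotestosterone present. Reporter mRNA measured 24 h after dosing by RT-PCR, FAM labelling, HpaI digest and capillary electrophoresis; gain of signal versus DMSO.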

[7] = biological target: Estrogen receptor (Homo sapiens) (UniProt P03372); assay: ATG_hERa_XSP1: Attagene TRANS-FACTORIAL Multi-Species (XSP1) HepG2 Assay for human Estrogen Receptor (ESR1) (AID 2283780)
Chain of Estrogen receptor (Homo sapiens) (P03372 whole entry, looked up, the tested form may be a part): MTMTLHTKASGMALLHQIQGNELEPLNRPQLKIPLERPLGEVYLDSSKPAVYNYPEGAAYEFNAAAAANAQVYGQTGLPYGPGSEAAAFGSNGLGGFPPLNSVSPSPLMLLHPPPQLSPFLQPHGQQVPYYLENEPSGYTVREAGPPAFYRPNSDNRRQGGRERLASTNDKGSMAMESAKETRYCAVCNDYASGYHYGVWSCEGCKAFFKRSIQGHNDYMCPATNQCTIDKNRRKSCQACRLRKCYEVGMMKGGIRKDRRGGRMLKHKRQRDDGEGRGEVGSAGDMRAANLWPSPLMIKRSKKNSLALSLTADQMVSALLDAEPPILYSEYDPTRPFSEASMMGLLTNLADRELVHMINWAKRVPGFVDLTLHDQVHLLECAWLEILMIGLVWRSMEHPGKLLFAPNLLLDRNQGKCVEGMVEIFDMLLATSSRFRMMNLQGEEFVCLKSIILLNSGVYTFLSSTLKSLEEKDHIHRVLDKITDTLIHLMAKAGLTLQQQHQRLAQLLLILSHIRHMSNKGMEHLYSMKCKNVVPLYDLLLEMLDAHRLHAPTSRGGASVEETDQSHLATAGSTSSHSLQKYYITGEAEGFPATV
How it was run: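 HepG2 cells transiently transfected with GAL4-UAS reporter units and chimeric NR-Gal4 constructs; 24 h after dosing, reporter mRNA quantified by RT-PCR and capillary electrophoresis. Medium contained 3 nM 6-alpha-fluorotestosterone; activity fitted as gain-of-signal versus DMSO.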

[8] = tested on: frog Estrogen Receptor (ESR2), gene 100174814; assay: ATG_frER2_XSP1: Attagene TRANS-FACTORIAL Multi-Species (XSP1) HepG2 Assay for frog Estrogen Receptor (ESR2) (AID 2283774)
How it was run: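 HepG2 cells transiently transfected with GAL4-UAS multiplexed reporter units expressing chimeric NR-Gal4 proteins; reporter mRNA measured 24 h after dosing by RT-PCR, FAM labeling, HpaI digestion and capillary electrophoresis. Gain-of-signal relative to DMSO; 3 nM 6-alpha-fluorotestosterone present.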

[9] = tested on: turtle Estrogen Receptor (ESR1), gene 101933533; assay: ATG_trERa_XSP1: Attagene TRANS-FACTORIAL Multi-Species (XSP1) HepG2 Assay for turtle Estrogen Receptor (ESR1) (AID 2283781)
How it was run: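 HepG2 cells transiently transfected with GAL4-UAS reporter units and chimeric NR-Gal4 constructs, dosed for 24 h with 3 nM 6-alpha-fluorotestosterone present. Reporter mRNA was quantified by RT-PCR, fluorescent labelling and capillary electrophoresis, with gain of signal fitted relative to DMSO.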

[10] = biological target: zebrafish Estrogen Receptor (ESR1), esr1 (gene 259252) (UniProt P57717); assay: ATG_zfER1_XSP1: Attagene TRANS-FACTORIAL Multi-Species (XSP1) HepG2 Assay for zebrafish Estrogen Receptor (ESR1) (AID 2283772)
Chain of zebrafish Estrogen Receptor (ESR1), esr1 (gene 259252) (P57717 whole entry, looked up): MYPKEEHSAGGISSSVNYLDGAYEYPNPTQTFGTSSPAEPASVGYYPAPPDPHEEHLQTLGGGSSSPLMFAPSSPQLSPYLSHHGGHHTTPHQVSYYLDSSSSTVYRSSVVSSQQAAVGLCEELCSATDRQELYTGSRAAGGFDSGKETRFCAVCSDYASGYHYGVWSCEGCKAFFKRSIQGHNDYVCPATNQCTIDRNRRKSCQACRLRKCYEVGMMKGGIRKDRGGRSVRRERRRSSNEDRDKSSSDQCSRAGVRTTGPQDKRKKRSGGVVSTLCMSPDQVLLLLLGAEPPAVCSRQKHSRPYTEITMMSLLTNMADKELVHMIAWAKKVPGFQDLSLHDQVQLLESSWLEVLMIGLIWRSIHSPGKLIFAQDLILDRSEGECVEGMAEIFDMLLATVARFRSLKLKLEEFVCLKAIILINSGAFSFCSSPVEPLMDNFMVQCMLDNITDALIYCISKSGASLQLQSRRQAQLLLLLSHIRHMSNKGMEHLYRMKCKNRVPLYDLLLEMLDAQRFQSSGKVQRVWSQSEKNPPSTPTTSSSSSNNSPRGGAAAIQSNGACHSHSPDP
Method: ATG_XSP1_multi-species_TRANS is a cell-based, multiplexed assay created by modifying the existing Attagene TRANS-FACTORIAL system to include a panel of nuclear receptors from some or all the following species: human (Homo sapiens), mouse (Mus musculus), frog (Xenopus laevis), zebrafish (Danio rerio), chicken (Gallus gallus), and turtle (Chrysemys picta). The ECOTOX-FACTORIAL format uses HepG2, a human liver cell line, with measurements taken at 24 hours after chemical dosing in a 24-well plate. Xsp1 included 3 nM 6-alpha-fluorotestosterone to partially stimulate the androgen receptor.ATG_zfER1_XSP1 is one of 29 assay components measured or calculated from the ATG_XSP1_multi-species_TRANS assay. It is designed to make measurements of mRNA induction, a form of inducible reporter, as detected with fluorescence intensity signals by Reverse transcription polymerase chain reaction (RT-PCR) and Capillary electrophoresis technology.The assay endpoint ATG_zfER1_XSP1 was analyzed in the positive analysis fitting direction relative to DMSO as the negative control and baseline of activity. […] Furthermore, this assay endpoint can be referred to as a primary readout, because this assay has produced multiple assay endpoints where this one serves a reporter gene function. […]

CC(=O)c1ccccc1
outcome [1]: inactive | outcome [2]: inactive

OCc1ccccc1
outcome [1]: inactive | outcome [2]: inactive

CC(C)CCCCCCOC(=O)C1CCCCC1C(=O)OCCCCCCC(C)C (stereo not given)
outcome [1]: inactive

NC(N)=O
outcome [1]: inactive | outcome [2]: inactive

O=C(NO)C1(NS(=O)(=O)c2ccc(Oc3ccc(F)cc3)cc2)CCOCC1
AC50 [1]: 38.5 µM (active) | AC50 [2]: 50 µM (active)

CCCOc1ccc(S(=O)(=O)N2CCN(CC)CC2)cc1-c1nc2c(CC)n(Cc3ccccn3)nc2c(=O)[nH]1
outcome [1]: inactive | outcome [2]: inactive

CC(C)CC(C)O (stereo not given)
outcome [1]: inactive | outcome [2]: inactive

CCCCCCOC(=O)CC(CC(=O)OCCCCCC)(OC(=O)CCC)C(=O)OCCCCCC
outcome [1]: inactive | outcome [2]: inactive

NC(=O)N(O)[C@@H]1COc2cc(OCc3ccccc3)ccc21
outcome [1]: inactive

c1ccc2c(c1)-c1cccc3c1c-2cc1ccccc13
AC50 [1]: 36.5 µM (active) | AC50 [2]: 4.1 µM (active)

O=C(O)c1cccc(C[C@@H]2COc3ccc(OCc4nc5cc(F)ccc5s4)cc3[C@@H]2O)c1
outcome [1]: inactive | outcome [2]: inactive

CCCCC(CC)C(=O)OCCOCCOCCOC(=O)C(CC)CCCC (stereo not given)
AC50 [1]: 50 µM (active) | AC50 [2]: 50 µM (active)

Cc1ncc([C@@H](CCCCCCc2ccc3c(n2)NCCC3)CC(=O)O)cn1
AC50 [1]: 0.00386 µM (active) | AC50 [2]: 0.00579 µM (active)

Cn1c(=O)c2[nH]cnc2n(C)c1=O
outcome [1]: inactive

CC(C)c1nnc2ccc(-c3ocnc3-c3cc(F)ccc3F)cn12
AC50 [1]: 66.8 µM (active) | AC50 [2]: 37.1 µM (active)

c1ccc2ncccc2c1
outcome [1]: inactive | outcome [2]: inactive

CCCCCCCC/C=C\CCCCCCCC(=O)OC[C@@H](O)[C@H]1OC[C@H](O)[C@H]1O
outcome [1]: inactive

O=C(O)[C@H](O)[C@@H](O)C(=O)O
outcome [1]: inactive | outcome [2]: inactive

OCC(CO)(CO)CO
outcome [1]: inactive

O=c1[nH]cnc2c1ncn2[C@H]1CC[C@@H](CO)O1
outcome [1]: inactive | outcome [2]: inactive

CCc1cccc(CC)c1N
AC50 [1]: 50 µM (active) | AC50 [2]: 9.94 µM (active)

O=S(=O)(O)c1ccc(N=Nc2c(O)ccc3cc(S(=O)(=O)O)ccc23)cc1
outcome [1]: inactive

CCOC(N)=O
outcome [1]: inactive | outcome [2]: inactive

CC(C)C(=O)Nc1ccc([N+](=O)[O-])c(C(F)(F)F)c1
outcome [3]: inactive | AC50 [1]: 55.2 µM (active) | outcome [4]: inactive | outcome [5]: inactive | outcome [6]: inactive | outcome [7]: inactive

OC[C@H]1O[C@@H]2O[C@H]3[C@H](O)[C@@H](O)[C@@H](O[C@H]4[C@H](O)[C@@H](O)[C@@H](O[C@H]5[C@H](O)[C@@H](O)[C@@H](O[C@H]6[C@H](O)[C@@H](O)[C@@H](O[C@H]7[C@H](O)[C@@H](O)[C@@H](O[C@H]1[C@H](O)[C@H]2O)O[C@@H]7CO)O[C@@H]6CO)O[C@@H]5CO)O[C@@H]4CO)O[C@@H]3CO
outcome [1]: inactive | outcome [2]: inactive

CCCc1ccccc1
outcome [1]: inactive | outcome [2]: inactive

C=CCc1cc(S(=O)(=O)c2ccc(O)c(CC=C)c2)ccc1O
AC50 [3]: 1.68 µM (active) | AC50 [8]: 1.53 µM (active) | AC50 [1]: 24.3 µM (active) | AC50 [2]: 24.5 µM (active) | AC50 [6]: 1.19 µM (active) | AC50 [7]: 1.36 µM (active) | AC50 [9]: 1 µM (active)

CCN(CC)C(=S)SSC(=S)N(CC)CC
outcome [10]: inactive | AC50 [1]: 25.8 µM (active) | AC50 [2]: 26 µM (active)

Cc1nccn1-c1ccc(Sc2cccc(C3(C(N)=O)CCOCC3)c2)cc1
AC50 [1]: 25.5 µM (active) | AC50 [2]: 24 µM (active)

CCc1ccc(O)c(C(C)(C)C)c1
AC50 [1]: 66.1 µM (active) | AC50 [2]: 70.5 µM (active)

COc1cc(C(C)C)c2c(c1)S(=O)(=O)N(COc1cc(=O)n3cccc(OCCN4CCCCC4)c3n1)C2=O
AC50 [1]: 22.3 µM (active) | AC50 [2]: 16.8 µM (active)

CC[C@H](C)C(=O)O[C@H]1C[C@H](O)C=C2C=C[C@H](C)[C@H](CC[C@@H](O)C[C@@H](O)CC(=O)O)[C@H]21
outcome [1]: inactive | outcome [2]: inactive

Cc1cccc(O)c1C
outcome [2]: inactive

CCOc1ccc2[nH]cc(C(=O)NCc3ccccc3)c(=O)c2n1
AC50 [1]: 26.1 µM (active) | AC50 [2]: 35.9 µM (active)

C[C@@H](Oc1ccc(CNC(=O)c2cccnc2Oc2ccc3c(c2)OCO3)c(F)c1)C(=O)O
outcome [2]: inactive

CCCCCCCCCCCCCCO
AC50 [1]: 50 µM (active) | AC50 [2]: 50 µM (active)

OC(CCl)CCl
outcome [1]: inactive | outcome [2]: inactive

CNC(C)=O
outcome [1]: inactive | outcome [2]: inactive

COS(C)(=O)=O
outcome [2]: inactive

O=C(O)c1cccc(C(=O)O)c1
outcome [1]: inactive | outcome [2]: inactive

CCCCCCCCN(C)C
outcome [1]: inactive | outcome [2]: inactive

CCn1nc(C)c2c1C(=O)NCC(c1ccc(O)cc1)=N2
AC50 [1]: 25.8 µM (active) | AC50 [2]: 15.1 µM (active)
